Reference: ChEMBL document CHEMBL5308504, “Tm Shift (DSF) assay results for EUbOPEN Chemogenomics Library” (2023)

What was measured:
Details in all cases: Compound concentration 20.0 uM, Protein concentration 2.0 uM, Result type QC Liability
[1] = target: Tyrosine-protein kinase ABL1 (Homo sapiens) (UniProt P00519)
[2] = target: Cyclin-dependent kinase 2 (Homo sapiens) (UniProt P24941)
[3] = target: Casein kinase I isoform delta (Homo sapiens) (UniProt P48730)
[4] = target: Glycogen synthase kinase-3 beta (Homo sapiens) (UniProt P49841)
[5] = target: Mitogen-activated protein kinase 1 (Homo sapiens) (UniProt P28482)
[6] = target: T1, Aurora kinase A (Homo sapiens) (UniProt O14965)
T1 sequence (whole entry): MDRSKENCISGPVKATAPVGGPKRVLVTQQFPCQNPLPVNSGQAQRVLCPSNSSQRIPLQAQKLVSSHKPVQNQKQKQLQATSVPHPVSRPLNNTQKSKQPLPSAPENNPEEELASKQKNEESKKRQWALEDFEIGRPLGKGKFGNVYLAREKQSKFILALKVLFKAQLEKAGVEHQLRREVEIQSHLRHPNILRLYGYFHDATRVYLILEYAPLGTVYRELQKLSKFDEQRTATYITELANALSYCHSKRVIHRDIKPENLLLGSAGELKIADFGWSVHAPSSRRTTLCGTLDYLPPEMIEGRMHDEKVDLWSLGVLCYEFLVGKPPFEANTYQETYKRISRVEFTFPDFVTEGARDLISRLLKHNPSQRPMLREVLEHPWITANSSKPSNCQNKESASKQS

Glycogen synthase kinase-3 beta (Homo sapiens), sequence (P49841 whole entry, looked up): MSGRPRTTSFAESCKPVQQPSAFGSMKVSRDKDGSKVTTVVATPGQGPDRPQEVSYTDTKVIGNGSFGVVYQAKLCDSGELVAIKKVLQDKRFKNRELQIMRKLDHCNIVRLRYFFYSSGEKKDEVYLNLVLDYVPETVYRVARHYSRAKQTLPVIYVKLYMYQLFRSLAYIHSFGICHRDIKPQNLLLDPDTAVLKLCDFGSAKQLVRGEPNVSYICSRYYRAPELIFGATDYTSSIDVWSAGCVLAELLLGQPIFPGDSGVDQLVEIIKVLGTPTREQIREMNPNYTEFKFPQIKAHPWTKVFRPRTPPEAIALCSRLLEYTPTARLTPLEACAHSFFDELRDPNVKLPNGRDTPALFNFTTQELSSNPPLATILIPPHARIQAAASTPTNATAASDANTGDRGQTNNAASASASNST
Casein kinase I isoform delta (Homo sapiens), sequence (P48730 whole entry, looked up, canonical isoform): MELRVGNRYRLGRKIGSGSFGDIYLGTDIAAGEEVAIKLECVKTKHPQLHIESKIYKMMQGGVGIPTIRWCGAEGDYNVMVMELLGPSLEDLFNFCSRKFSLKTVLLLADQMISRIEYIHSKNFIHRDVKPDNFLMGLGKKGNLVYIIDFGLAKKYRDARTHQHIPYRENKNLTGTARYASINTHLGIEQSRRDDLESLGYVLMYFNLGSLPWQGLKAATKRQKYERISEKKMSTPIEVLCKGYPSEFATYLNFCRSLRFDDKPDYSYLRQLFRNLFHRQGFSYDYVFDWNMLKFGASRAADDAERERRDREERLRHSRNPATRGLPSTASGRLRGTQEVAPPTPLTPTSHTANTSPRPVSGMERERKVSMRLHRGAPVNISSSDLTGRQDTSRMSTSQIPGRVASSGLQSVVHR
Mitogen-activated protein kinase 1 (Homo sapiens), sequence (P28482 whole entry): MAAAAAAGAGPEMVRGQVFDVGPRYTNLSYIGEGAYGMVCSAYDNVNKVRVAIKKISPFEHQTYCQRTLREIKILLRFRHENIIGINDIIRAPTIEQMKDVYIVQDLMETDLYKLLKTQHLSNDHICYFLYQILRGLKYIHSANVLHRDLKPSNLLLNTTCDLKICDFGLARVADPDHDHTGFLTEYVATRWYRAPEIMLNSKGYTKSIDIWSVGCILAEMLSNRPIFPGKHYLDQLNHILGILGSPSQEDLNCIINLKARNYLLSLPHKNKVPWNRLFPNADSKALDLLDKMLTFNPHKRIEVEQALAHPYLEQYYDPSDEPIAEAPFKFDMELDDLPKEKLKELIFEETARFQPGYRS
Tyrosine-protein kinase ABL1 (Homo sapiens), sequence (P00519 whole entry): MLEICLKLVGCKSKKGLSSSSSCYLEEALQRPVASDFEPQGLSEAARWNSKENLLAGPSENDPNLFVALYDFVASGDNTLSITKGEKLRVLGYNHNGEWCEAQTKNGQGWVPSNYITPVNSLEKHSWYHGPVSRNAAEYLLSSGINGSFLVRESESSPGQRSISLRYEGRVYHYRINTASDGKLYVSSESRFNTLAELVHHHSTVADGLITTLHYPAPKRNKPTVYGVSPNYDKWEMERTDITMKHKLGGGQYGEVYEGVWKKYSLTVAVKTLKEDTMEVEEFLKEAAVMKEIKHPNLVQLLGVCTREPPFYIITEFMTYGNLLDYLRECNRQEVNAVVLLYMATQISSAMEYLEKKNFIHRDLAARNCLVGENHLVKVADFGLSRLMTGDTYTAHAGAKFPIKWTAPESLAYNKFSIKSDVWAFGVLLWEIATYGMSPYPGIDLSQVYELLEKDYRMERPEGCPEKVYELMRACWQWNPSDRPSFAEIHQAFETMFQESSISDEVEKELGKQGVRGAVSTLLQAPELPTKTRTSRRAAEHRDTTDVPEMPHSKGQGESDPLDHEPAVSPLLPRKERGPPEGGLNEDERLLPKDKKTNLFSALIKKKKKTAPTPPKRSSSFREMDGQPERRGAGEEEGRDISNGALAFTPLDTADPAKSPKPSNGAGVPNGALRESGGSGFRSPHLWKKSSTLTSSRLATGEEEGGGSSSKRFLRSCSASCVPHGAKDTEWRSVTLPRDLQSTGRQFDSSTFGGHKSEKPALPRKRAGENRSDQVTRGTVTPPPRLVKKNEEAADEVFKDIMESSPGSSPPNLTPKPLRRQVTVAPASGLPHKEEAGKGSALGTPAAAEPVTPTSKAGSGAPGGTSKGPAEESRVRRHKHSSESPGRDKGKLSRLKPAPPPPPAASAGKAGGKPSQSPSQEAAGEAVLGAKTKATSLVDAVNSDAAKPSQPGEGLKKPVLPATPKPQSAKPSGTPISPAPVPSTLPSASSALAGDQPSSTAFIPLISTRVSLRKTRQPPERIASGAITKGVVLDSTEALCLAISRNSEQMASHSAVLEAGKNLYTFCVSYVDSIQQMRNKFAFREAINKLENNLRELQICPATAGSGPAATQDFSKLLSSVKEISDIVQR

CN[C@@H](C)C(=O)N[C@H](C(=O)N1CCC[C@H]1c1nc(C(=O)c2ccc(F)cc2)cs1)C1CCCCC1
ΔTm [1]: 0.09 °C
ΔTm [2]: 0.27 °C
ΔTm [3]: 0.62 °C
ΔTm [4]: -1.01 °C
ΔTm [5]: 0.23 °C
ΔTm [6]: -1.15 °C

Cc1cc2c(-c3ccco3)cnc(N[C@H]3CCN(C)C[C@@H]3C(=O)NC3CCCCC3)c2[nH]c1=O
ΔTm [1]: 0.25 °C
ΔTm [2]: 0.22 °C
ΔTm [3]: 0.37 °C
ΔTm [4]: -0.67 °C
ΔTm [5]: 0.2 °C
ΔTm [6]: -1.37 °C

O=C(NCc1ccc(F)cc1)C1CCN(S(=O)(=O)c2cc(Cl)cc(Cl)c2)CC1
ΔTm [1]: 0.04 °C
ΔTm [2]: -0.1 °C
ΔTm [3]: 0.71 °C
ΔTm [4]: -0.45 °C
ΔTm [5]: 0 °C
ΔTm [6]: 0.52 °C

N[C@@H]1CCCN(c2c(/C=C3\SC(=O)NC3=O)cccc2-c2ccccc2)C1
ΔTm [1]: -0.18 °C
ΔTm [2]: 2.37 °C
ΔTm [3]: 0.88 °C
ΔTm [4]: 3.72 °C
ΔTm [5]: 0.64 °C
ΔTm [6]: -0.48 °C

CCOC(=O)Nc1ccc2c(c1)N(C(=O)CN(CC)CC)c1ccccc1CC2
ΔTm [1]: 0.17 °C
ΔTm [2]: 0.57 °C
ΔTm [3]: 0.58 °C
ΔTm [4]: -0.12 °C
ΔTm [5]: 0.19 °C
ΔTm [6]: -1.06 °C

CCn1c(-c2nonc2N)nc2ccccc21
ΔTm [1]: 0.33 °C
ΔTm [2]: 0.64 °C
ΔTm [3]: 0.5 °C
ΔTm [4]: 4.22 °C
ΔTm [5]: 0.41 °C
ΔTm [6]: 1.84 °C

Cc1ccc(-c2cn3nc(C(=O)NC4(c5ccc(F)cc5)CN(C)C4)c(C(C)C)c3c(=O)[nH]2)cc1C
ΔTm [1]: -0.12 °C
ΔTm [2]: 0.03 °C
ΔTm [3]: 0.69 °C
ΔTm [4]: -0.83 °C
ΔTm [5]: 0.08 °C
ΔTm [6]: 0.49 °C

COc1ccc(-c2csc(NC(=O)[C@H]3CCCCN3S(=O)(=O)c3ccc(C)cc3)n2)cc1
ΔTm [1]: 0.82 °C
ΔTm [2]: 0.77 °C
ΔTm [3]: 2.05 °C
ΔTm [4]: 9.29 °C
ΔTm [5]: -0.89 °C
ΔTm [6]: 0.39 °C

Cn1cc(NC(=O)c2ccc3nc4n(c3c2)CCCNC4=O)nc1C(=O)NC1CCCC1
ΔTm [1]: 1.61 °C
ΔTm [2]: 0.41 °C
ΔTm [3]: 0.38 °C
ΔTm [4]: -0.59 °C
ΔTm [5]: 0.46 °C
ΔTm [6]: 0.5 °C

COc1cc2c(NC3CCN(C(C)C)CC3)nc(C3CCCCC3)nc2cc1OCCCN1CCCC1
ΔTm [1]: 0.15 °C
ΔTm [2]: 0.9 °C
ΔTm [3]: 0.11 °C
ΔTm [4]: -0.55 °C
ΔTm [5]: 0.32 °C
ΔTm [6]: 0.5 °C

Cn1nc(C(=O)NCc2ccc(C(=O)O)cc2)cc1-c1ccc2[nH]ccc2c1
ΔTm [1]: 0.76 °C
ΔTm [2]: 0.58 °C
ΔTm [3]: 0.39 °C
ΔTm [4]: -0.55 °C
ΔTm [5]: 0.47 °C
ΔTm [6]: 0.09 °C

Cc1cc(OCCC(C)(C)O)cc(C)c1-c1ccc(F)c2c1CC[C@H]2Oc1ccc2c(c1)OC[C@H]2CC(=O)O
ΔTm [1]: -2.63 °C
ΔTm [2]: -3.73 °C
ΔTm [3]: -1.62 °C
ΔTm [4]: -4.17 °C
ΔTm [5]: -8.53 °C
ΔTm [6]: -3.22 °C

N=C(N)Nc1cc(C2CCNCC2)cc(C(F)(F)F)c1
ΔTm [1]: 0.05 °C
ΔTm [2]: 0.64 °C
ΔTm [3]: 0.15 °C
ΔTm [4]: -0.15 °C
ΔTm [5]: 0.15 °C
ΔTm [6]: -0.12 °C

O=C(O)CCCCN(CCc1ccccc1OCc1ccc(CCc2ccccc2)cc1)Cc1ccc(C(=O)O)cc1
ΔTm [1]: -0.26 °C
ΔTm [2]: 0.13 °C
ΔTm [3]: -0.05 °C
ΔTm [4]: -0.16 °C
ΔTm [5]: -0.08 °C
ΔTm [6]: -0.23 °C

FC(F)(F)c1ccc(CNc2ccc(Cc3c[nH]c4ncc(Cl)cc34)cn2)cn1
ΔTm [1]: -2.59 °C
ΔTm [2]: 1.62 °C
ΔTm [3]: 1.05 °C
ΔTm [4]: -0.38 °C
ΔTm [5]: 0.93 °C
ΔTm [6]: 10.6 °C

NC(=O)c1sc2nc(N3CCC(NC[C@H](O)c4ccccn4)CC3)cc(C(F)(F)F)c2c1N
ΔTm [1]: 1.22 °C
ΔTm [2]: 1 °C
ΔTm [3]: 1.86 °C
ΔTm [4]: 0.72 °C
ΔTm [5]: 0.39 °C
ΔTm [6]: 1.06 °C

CC(C)c1nc2c(c3c1[C@H](c1ccc(C(F)(F)F)cc1)OC31CCOCC1)[C@H](O)CC(C)(C)C2
ΔTm [1]: -0.1 °C
ΔTm [2]: -0.68 °C
ΔTm [3]: -0.53 °C
ΔTm [4]: -1.62 °C
ΔTm [5]: -0.14 °C
ΔTm [6]: -0.26 °C

CC(=O)N1CCC(c2ccc(C(=O)NC3=NCCN3)cc2C(F)(F)F)CC1
ΔTm [1]: 0.33 °C
ΔTm [2]: 0.15 °C
ΔTm [3]: 0.3 °C
ΔTm [4]: -0.03 °C
ΔTm [5]: 0.1 °C
ΔTm [6]: -0.15 °C

CCc1ccc(N(CC(C)C)S(=O)(=O)c2ccc(OCC3CCOCC3)c(CO)c2)cc1
ΔTm [1]: -3.79 °C
ΔTm [2]: 0.33 °C
ΔTm [3]: 0.71 °C
ΔTm [4]: 0 °C
ΔTm [5]: 0.2 °C
ΔTm [6]: -8.48 °C

CNc1[nH]c(Nc2ccc(C(=O)N3CCOCC3)cc2OC)nc2ncc(Cl)c1-2
ΔTm [1]: 0.1 °C
ΔTm [2]: -0.26 °C
ΔTm [3]: 4.5 °C
ΔTm [4]: -1.11 °C
ΔTm [5]: 0.86 °C
ΔTm [6]: 1 °C
